# Assay results published in PMC7862700, “An all-to-all approach to the identification of sequence-specific readers for epigenetic DNA modifications on cytosine”.
# Key:
# Test in all cases: DAPPL (digital affinity profiling via proximity ligation, sequencing); 10 mM Tris-HCl pH 7.5, 50 mM NaCl, 1 mM DTT, 4% glycerol, room temperature, 30 min; GST-TFs on glutathione beads, 16-mer random dsDNA library, 0.1% formaldehyde crosslink after washing; high values mean tight binding
# [1] = biological target: T1, FLI1 (Homo sapiens, UniProt Q01543 1-452); conditions: protein: recombinant; tags: N-terminal GST; dsDNA, one strand shown
# T1 sequence: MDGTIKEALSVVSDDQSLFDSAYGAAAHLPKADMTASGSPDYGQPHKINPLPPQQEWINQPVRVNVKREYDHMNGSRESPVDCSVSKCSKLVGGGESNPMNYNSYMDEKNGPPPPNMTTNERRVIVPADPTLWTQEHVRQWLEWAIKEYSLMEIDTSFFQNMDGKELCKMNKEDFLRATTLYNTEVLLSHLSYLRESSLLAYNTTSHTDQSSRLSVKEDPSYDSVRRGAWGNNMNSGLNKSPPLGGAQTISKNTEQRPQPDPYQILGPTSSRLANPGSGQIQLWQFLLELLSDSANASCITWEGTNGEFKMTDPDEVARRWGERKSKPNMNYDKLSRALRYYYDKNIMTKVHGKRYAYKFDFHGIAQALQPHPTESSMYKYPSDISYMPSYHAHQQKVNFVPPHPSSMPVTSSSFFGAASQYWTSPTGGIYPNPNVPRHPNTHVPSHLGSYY
# How it was run: (§1)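 The binding signal reported is, for every hexamer, its read frequency for a factor over its read frequency for the tag-only sample. Reads came from pools of yeast-expressed, GST-fused human transcription factors on glutathione beads, barcoded with DNA and mixed with that sample, which were incubated with 200 nmole of a random double-stranded 16-mer DNA library in Tris/NaCl/DTT/glycerol buffer at room temperature for 30 min. After washing, the pools were crosslinked with 0.1% formaldehyde, proximity-ligated with BsaI/T4 ligase for 1 h at 37 °C, PCR-amplified and sequenced on an Illumina NextSeq500.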
# [2] = biological target: T2, ELK1 (Homo sapiens, UniProt P19419 1-428); conditions: protein: recombinant; tags: N-terminal GST; dsDNA, one strand shown
# T2 sequence: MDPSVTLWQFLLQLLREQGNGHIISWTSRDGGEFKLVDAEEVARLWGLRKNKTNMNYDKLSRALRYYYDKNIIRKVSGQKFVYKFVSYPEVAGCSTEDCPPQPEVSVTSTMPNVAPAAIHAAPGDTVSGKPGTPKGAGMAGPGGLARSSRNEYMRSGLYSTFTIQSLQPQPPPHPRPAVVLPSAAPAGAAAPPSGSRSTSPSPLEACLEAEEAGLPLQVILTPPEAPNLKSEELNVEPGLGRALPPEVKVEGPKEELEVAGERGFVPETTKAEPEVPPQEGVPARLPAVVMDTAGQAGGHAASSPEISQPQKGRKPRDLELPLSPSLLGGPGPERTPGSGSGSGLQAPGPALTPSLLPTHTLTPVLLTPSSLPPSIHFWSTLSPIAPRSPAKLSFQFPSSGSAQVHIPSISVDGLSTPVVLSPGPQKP
# How it was run: as §1
# [3] = biological target: T3, GABPA (Homo sapiens, UniProt Q06546 1-454); conditions: protein: recombinant; tags: N-terminal GST; dsDNA, one strand shown
# T3 sequence: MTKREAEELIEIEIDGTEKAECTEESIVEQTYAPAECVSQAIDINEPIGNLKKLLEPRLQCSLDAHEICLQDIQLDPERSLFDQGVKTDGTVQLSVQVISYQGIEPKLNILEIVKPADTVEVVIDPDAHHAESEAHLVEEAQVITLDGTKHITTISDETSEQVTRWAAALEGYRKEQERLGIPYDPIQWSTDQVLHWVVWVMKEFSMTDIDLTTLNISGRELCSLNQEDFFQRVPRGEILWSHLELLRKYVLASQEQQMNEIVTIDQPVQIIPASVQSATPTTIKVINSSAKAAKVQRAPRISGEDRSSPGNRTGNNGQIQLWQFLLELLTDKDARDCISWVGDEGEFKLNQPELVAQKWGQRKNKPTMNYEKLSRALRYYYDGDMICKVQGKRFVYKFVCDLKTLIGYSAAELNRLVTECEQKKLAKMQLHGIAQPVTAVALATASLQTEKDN
# How it was run: as §1
# [4] = biological target: T4, ERG (Homo sapiens, UniProt P11308 1-479); conditions: protein: recombinant; tags: N-terminal GST; dsDNA, one strand shown
# T4 sequence: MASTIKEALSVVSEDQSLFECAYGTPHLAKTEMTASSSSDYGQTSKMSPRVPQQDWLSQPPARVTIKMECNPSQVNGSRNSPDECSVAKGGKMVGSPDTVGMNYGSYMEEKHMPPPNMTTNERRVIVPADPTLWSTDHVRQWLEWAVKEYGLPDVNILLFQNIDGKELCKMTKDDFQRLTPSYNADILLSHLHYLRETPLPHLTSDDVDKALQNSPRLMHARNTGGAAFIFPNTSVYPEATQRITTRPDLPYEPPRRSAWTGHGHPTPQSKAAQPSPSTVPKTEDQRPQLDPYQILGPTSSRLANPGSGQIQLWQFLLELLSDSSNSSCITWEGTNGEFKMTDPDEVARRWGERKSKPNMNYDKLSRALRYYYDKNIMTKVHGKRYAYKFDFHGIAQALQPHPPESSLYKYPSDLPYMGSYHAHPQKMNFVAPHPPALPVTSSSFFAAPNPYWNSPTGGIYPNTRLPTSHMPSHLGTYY
# How it was run: as §1
# [5] = biological target: ELF1 (Homo sapiens, UniProt P32519 1-619); conditions: protein: recombinant; tags: N-terminal GST; dsDNA, one strand shown
# Chain of ELF1 (P32519 whole entry): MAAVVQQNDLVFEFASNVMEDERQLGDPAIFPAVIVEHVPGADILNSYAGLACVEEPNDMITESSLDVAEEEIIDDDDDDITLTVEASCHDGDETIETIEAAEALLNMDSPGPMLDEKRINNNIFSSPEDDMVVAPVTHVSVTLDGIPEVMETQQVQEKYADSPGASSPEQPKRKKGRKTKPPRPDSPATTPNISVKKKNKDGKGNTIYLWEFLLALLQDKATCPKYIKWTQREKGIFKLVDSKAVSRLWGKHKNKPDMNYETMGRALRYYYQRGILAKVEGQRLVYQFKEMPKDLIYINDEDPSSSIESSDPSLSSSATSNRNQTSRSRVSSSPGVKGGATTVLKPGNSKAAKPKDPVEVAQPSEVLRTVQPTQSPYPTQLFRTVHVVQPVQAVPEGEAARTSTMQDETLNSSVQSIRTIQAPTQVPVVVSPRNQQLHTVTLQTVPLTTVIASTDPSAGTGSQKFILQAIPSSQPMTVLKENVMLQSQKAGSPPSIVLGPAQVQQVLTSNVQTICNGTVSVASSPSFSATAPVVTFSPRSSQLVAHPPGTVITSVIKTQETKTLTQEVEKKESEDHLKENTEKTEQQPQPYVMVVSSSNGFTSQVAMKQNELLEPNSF
# How it was run: as §1
# [6] = biological target: T5, EHF (Homo sapiens, UniProt Q9NZC4 1-300); conditions: protein: recombinant; tags: N-terminal GST; dsDNA, one strand shown
# T5 sequence: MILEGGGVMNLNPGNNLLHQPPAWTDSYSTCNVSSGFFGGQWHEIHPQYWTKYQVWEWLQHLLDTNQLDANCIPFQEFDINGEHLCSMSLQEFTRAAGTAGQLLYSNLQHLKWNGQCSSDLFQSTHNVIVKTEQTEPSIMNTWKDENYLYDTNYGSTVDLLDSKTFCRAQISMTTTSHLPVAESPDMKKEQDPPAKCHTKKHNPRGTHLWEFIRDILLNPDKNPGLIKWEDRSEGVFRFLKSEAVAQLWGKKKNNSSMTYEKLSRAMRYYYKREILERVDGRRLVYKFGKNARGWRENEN
# How it was run: as §1
# [7] = biological target: SPI1 (Homo sapiens, UniProt P17947 1-270); conditions: protein: recombinant; tags: N-terminal GST; dsDNA, one strand shown
# How it was run: as §1
# [8] = biological target: SPIB (Homo sapiens, UniProt Q01892 1-262); conditions: protein: recombinant; tags: N-terminal GST; dsDNA, one strand shown
# Chain of SPIB (Q01892 whole entry): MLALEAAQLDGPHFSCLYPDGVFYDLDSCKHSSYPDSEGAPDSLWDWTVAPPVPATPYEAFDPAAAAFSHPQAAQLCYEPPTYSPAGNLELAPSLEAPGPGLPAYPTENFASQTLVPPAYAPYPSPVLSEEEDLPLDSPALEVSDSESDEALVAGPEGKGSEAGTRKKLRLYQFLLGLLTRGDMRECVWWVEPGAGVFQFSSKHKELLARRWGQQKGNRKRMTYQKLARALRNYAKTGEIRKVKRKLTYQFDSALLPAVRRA
# How it was run: as §1
# [9] = biological target: T6, ELK3 (Homo sapiens, UniProt P41970 1-407); conditions: protein: recombinant; tags: N-terminal GST; dsDNA, one strand shown
# T6 sequence: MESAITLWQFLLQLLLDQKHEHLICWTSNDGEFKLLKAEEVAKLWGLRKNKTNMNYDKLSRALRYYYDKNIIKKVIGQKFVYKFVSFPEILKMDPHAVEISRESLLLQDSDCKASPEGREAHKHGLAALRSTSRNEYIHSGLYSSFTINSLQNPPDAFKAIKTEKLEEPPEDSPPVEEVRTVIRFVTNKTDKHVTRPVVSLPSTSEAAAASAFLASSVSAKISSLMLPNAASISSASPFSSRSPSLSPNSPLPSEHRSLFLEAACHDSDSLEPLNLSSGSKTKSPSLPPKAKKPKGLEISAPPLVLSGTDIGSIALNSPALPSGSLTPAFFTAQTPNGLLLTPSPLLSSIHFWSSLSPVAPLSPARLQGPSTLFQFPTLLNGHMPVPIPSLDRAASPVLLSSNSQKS
# How it was run: as §1
# [10] = biological target: T7, FEV (Homo sapiens, UniProt Q99581 1-238); conditions: protein: recombinant; tags: N-terminal GST; dsDNA, one strand shown
# T7 sequence: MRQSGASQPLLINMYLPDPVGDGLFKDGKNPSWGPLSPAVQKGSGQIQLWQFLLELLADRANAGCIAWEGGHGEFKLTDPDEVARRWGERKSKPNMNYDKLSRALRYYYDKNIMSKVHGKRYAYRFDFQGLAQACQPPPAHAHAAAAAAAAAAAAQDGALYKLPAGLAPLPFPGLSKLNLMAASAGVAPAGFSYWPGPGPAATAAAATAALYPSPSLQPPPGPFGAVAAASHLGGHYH
# How it was run: as §1
# [11] = biological target: ETV5 (Homo sapiens, UniProt P41161 1-510); conditions: protein: recombinant; tags: N-terminal GST; dsDNA, one strand shown
# Chain of ETV5 (P41161 whole entry): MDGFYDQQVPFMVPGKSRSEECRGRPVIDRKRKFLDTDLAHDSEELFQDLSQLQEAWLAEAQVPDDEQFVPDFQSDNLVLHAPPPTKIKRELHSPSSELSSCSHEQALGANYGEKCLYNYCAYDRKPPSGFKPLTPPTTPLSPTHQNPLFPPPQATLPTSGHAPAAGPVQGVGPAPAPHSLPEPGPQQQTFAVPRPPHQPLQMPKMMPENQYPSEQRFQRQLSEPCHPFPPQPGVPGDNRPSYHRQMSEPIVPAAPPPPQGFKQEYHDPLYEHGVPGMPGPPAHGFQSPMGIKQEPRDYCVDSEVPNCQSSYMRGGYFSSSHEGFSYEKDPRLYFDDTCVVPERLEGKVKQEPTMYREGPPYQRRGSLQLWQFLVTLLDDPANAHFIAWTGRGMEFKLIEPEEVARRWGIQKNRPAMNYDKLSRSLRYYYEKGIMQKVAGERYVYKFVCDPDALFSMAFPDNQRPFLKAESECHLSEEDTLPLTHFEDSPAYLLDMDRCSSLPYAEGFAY
# How it was run: as §1
# [12] = biological target: HSF1 (Homo sapiens, UniProt Q00613 1-529); conditions: protein: recombinant; tags: N-terminal GST; chain copies: 3; dsDNA, one strand shown
# Chain of HSF1 (Q00613 whole entry): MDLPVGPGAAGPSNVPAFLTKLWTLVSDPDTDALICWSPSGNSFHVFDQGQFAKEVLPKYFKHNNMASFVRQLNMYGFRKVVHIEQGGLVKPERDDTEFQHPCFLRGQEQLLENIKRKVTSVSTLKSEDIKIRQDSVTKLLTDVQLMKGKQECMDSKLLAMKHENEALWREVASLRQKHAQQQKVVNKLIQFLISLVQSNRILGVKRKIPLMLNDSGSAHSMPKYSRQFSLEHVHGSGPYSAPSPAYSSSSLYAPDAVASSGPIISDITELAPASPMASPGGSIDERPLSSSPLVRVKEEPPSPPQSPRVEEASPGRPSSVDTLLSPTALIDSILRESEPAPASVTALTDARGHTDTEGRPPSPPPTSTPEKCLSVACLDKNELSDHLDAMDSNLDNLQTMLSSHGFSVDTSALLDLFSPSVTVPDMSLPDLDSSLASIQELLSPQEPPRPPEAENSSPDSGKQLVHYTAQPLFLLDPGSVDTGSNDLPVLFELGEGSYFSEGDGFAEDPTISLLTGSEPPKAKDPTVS
# How it was run: as §1
# [13] = biological target: T8, SPIC (Homo sapiens, UniProt Q8N5J4 1-248); conditions: protein: recombinant; tags: N-terminal GST; dsDNA, one strand shown
# T8 sequence: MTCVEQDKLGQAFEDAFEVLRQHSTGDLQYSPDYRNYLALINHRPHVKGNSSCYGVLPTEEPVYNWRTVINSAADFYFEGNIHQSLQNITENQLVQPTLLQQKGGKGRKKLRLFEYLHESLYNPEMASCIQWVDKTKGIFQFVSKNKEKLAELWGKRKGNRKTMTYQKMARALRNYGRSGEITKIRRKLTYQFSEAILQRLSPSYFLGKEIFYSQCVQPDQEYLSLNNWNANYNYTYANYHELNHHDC
# How it was run: as §1
# [14] = biological target: ELF4 (Homo sapiens, UniProt Q99607 1-663); conditions: protein: recombinant; tags: N-terminal GST; dsDNA, one strand shown
# Chain of ELF4 (Q99607 whole entry): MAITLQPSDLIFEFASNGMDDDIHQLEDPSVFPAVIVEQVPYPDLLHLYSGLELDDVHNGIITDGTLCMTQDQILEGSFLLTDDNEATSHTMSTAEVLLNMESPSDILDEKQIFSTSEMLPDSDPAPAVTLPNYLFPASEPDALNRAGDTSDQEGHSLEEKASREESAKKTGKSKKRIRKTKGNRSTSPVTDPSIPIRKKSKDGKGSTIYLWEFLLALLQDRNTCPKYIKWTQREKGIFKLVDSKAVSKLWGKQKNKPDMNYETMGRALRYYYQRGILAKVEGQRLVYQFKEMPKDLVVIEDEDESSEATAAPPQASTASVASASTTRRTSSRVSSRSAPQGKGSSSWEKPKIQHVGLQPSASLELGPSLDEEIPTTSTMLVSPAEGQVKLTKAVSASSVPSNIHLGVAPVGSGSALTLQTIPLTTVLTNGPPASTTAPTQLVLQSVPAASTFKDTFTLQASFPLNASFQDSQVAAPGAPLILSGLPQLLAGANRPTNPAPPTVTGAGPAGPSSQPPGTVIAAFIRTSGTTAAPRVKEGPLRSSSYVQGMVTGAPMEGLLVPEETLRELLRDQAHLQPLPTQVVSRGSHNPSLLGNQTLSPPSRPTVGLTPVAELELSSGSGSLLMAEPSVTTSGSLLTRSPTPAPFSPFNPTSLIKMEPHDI
# How it was run: as §1
# [15] = biological target: T9, ELK4 (Homo sapiens, UniProt P28324-2 1-405); conditions: protein: recombinant; tags: N-terminal GST; dsDNA, one strand shown
# T9 sequence: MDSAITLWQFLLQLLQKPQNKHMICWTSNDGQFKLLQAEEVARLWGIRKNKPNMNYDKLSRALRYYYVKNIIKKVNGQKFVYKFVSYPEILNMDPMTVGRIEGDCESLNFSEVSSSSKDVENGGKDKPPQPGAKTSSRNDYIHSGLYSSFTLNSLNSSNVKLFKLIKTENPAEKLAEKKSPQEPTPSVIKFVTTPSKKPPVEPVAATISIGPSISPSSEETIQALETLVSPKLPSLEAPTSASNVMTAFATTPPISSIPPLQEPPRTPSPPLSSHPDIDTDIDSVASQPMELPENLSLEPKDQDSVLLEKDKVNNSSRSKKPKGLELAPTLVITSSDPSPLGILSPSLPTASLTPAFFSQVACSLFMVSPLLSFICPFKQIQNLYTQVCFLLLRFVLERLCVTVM
# How it was run: as §1
# [16] = biological target: T10, ETV2 (Homo sapiens, UniProt O00321 1-342); conditions: protein: recombinant; tags: N-terminal GST; dsDNA, one strand shown
# T10 sequence: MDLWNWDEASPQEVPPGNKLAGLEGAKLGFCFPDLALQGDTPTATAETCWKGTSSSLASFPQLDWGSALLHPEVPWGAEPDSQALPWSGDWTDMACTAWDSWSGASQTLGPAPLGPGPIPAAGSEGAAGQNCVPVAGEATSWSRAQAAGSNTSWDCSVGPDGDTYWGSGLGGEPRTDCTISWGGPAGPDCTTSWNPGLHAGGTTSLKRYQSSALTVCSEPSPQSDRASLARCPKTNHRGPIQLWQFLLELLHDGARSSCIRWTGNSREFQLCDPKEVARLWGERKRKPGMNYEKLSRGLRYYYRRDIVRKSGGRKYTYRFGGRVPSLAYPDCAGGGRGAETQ
# How it was run: as §1
# [17] = biological target: T11, ELF3 (Homo sapiens, UniProt P78545 1-371); conditions: protein: recombinant; tags: N-terminal GST; dsDNA, one strand shown
# T11 sequence: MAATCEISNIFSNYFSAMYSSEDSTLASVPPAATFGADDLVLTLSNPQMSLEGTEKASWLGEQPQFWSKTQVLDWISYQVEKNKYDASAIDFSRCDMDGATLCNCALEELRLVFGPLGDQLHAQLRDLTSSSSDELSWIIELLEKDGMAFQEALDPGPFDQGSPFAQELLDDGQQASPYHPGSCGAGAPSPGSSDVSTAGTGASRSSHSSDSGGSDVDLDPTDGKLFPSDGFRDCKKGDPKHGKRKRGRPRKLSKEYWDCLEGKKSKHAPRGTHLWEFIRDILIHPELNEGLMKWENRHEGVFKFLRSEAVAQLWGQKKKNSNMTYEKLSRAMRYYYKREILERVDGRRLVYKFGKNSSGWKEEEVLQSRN
# How it was run: as §1
# [18] = biological target: CRX (Homo sapiens, UniProt O43186 1-299); conditions: protein: recombinant; tags: N-terminal GST; dsDNA, one strand shown
# Chain of CRX (O43186 whole entry): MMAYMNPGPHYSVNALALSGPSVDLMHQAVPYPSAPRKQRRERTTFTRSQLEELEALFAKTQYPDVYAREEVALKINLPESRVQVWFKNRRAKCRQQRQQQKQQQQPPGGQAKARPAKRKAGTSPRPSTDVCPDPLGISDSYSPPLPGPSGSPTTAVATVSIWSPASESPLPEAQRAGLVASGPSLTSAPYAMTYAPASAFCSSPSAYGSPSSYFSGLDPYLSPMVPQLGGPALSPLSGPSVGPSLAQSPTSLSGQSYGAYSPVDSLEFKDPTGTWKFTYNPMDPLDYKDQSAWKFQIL
# How it was run: as §1
# [19] = biological target: ETV1 (Homo sapiens, UniProt P50549 1-477); conditions: protein: recombinant; tags: N-terminal GST; dsDNA, one strand shown
# Chain of ETV1 (P50549 whole entry): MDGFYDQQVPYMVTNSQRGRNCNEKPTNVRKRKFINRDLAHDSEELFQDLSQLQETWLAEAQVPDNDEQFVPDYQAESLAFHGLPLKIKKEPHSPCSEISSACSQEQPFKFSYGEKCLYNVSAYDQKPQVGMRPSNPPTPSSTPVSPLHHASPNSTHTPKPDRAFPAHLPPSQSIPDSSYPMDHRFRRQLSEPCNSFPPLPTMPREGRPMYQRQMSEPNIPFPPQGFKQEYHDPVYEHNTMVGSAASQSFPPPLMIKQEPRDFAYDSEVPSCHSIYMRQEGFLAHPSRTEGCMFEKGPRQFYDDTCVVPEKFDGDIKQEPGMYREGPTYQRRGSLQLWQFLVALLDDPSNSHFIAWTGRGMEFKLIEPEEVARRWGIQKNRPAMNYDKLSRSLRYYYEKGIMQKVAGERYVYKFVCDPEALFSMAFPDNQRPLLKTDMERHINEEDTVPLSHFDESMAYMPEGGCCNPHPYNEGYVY
# How it was run: as §1
sequence,measurement,setting,value
CCTACA,binding signal,[1],"1.35 fold enrichment (6-mer frequency, TF over GST control)"
same,binding signal,[2],"1.26 fold enrichment (6-mer frequency, TF over GST control)"
same,binding signal,[3],"1.33 fold enrichment (6-mer frequency, TF over GST control)"
same,binding signal,[4],"1.21 fold enrichment (6-mer frequency, TF over GST control)"
same,binding signal,[5],"1.19 fold enrichment (6-mer frequency, TF over GST control)"
same,binding signal,[6],"1.18 fold enrichment (6-mer frequency, TF over GST control)"
same,binding signal,[7],"1.16 fold enrichment (6-mer frequency, TF over GST control)"
same,binding signal,[8],"1.17 fold enrichment (6-mer frequency, TF over GST control)"
same,binding signal,[9],"1.19 fold enrichment (6-mer frequency, TF over GST control)"
same,binding signal,[10],"1.18 fold enrichment (6-mer frequency, TF over GST control)"
same,binding signal,[11],"1.26 fold enrichment (6-mer frequency, TF over GST control)"
same,binding signal,[12],"1.07 fold enrichment (6-mer frequency, TF over GST control)"
same,binding signal,[13],"1.35 fold enrichment (6-mer frequency, TF over GST control)"
same,binding signal,[14],"1.22 fold enrichment (6-mer frequency, TF over GST control)"
same,binding signal,[15],"1.31 fold enrichment (6-mer frequency, TF over GST control)"
same,binding signal,[16],"1.13 fold enrichment (6-mer frequency, TF over GST control)"
same,binding signal,[17],"1.13 fold enrichment (6-mer frequency, TF over GST control)"
same,binding signal,[18],"1.01 fold enrichment (6-mer frequency, TF over GST control)"
same,binding signal,[19],"1.16 fold enrichment (6-mer frequency, TF over GST control)"
